From PubChem BioAssay (NCI)
About 83,000 compounds went through this panel and 20% of them were active in at least one assay; those are over-represented in the sample as a whole.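 Values shown are percent growth following 48 h exposure of cells in 96-well plates to a single concentration of compound; below 10 was considered active.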 Calls of active or inactive are those of the source.

How the values were obtained:
Test in all cases: NCI-60 one-dose screen, 48 h (100 = growth as untreated, 0 = no growth, -100 = all killed)
Settings in all cases: 10 µM unless noted
SK-MEL-2 melanoma = test system: SK-MEL-2 melanoma
EKVX NSCLC = test system: EKVX NSCLC
SN12C renal = test system: SN12C renal
UO-31 renal = test system: UO-31 renal
TK-10 renal = test system: TK-10 renal
ACHN renal = test system: ACHN renal
CAKI-1 renal = test system: CAKI-1 renal
A498 renal = test system: A498 renal
MOLT-4 leukemia = test system: MOLT-4 leukemia
CCRF-CEM leukemia = test system: CCRF-CEM leukemia

Measured: growth

COc1cc(/C=C/C(=O)c2c(C)oc3nc[nH]c(=O)c23)ccc1O
inactive: SK-MEL-2 melanoma 109% | EKVX NSCLC 97.9% | SN12C renal 97.2% | UO-31 renal 84.3% | TK-10 renal 135% | ACHN renal 101% | CAKI-1 renal 87.1% | A498 renal 94.8% | MOLT-4 leukemia 104%

COc1ccc(C(=O)c2cc3c(N)c(C(=O)Nc4cccc(OC)c4)sc3nc2C)cc1
active: A498 renal -1.41%
inactive: SK-MEL-2 melanoma 27.9% | EKVX NSCLC 35.3% | SN12C renal 28.1% | UO-31 renal 49.3% | TK-10 renal 57.1% | ACHN renal 41.2% | CAKI-1 renal 45.8% | MOLT-4 leukemia 15.8%

COc1cc(-c2cc(=O)oc3cc(O)ccc23)c(OC)c2c1OCO2
inactive: SK-MEL-2 melanoma 96.6% | EKVX NSCLC 90.6% | SN12C renal 84% | UO-31 renal 72.2% | TK-10 renal 108% | ACHN renal 91.2% | CAKI-1 renal 76.9% | A498 renal 94.6% | MOLT-4 leukemia 100%

O=C(Nc1ccc(F)cc1)c1c(NC(=O)C(F)(F)F)sc2c1CCCCC2
active: SK-MEL-2 melanoma -26.8% | EKVX NSCLC -2.06% | SN12C renal 2.15% | UO-31 renal -0.296% | ACHN renal 1.59% | CAKI-1 renal -19.1% | A498 renal -57% | MOLT-4 leukemia 3.21%
inactive: TK-10 renal 15.5%

COc1cc(C(=O)c2cnc(-c3ccc4cc[nH]c4c3)[nH]2)cc(OC)c1OC
active: CAKI-1 renal 8.22% | CCRF-CEM leukemia 5.89% | MOLT-4 leukemia 7.06%
inactive: SK-MEL-2 melanoma 35.8% | EKVX NSCLC 28.2% | SN12C renal 20.5% | UO-31 renal 11.4% | TK-10 renal 33.3% | ACHN renal 15.5%

COc1ccc(C(=O)c2cc3c(N)c(C(=O)Nc4cccc(Cl)c4)sc3nc2C)cc1
active: A498 renal -0.876%
inactive: SK-MEL-2 melanoma 39.8% | EKVX NSCLC 39.4% | SN12C renal 42.7% | UO-31 renal 42.7% | TK-10 renal 49.9% | ACHN renal 49.3% | CAKI-1 renal 44.1% | MOLT-4 leukemia 20.2%

BrC(Br)(Br)c1cnc2ccccc2n1
inactive: SK-MEL-2 melanoma 90.2% | EKVX NSCLC 70.4% | SN12C renal 71.6% | CCRF-CEM leukemia 23.2%
active: UO-31 renal -51.1% | TK-10 renal -57.9% | ACHN renal -51.6% | CAKI-1 renal -29.7%

CCCCCOc1ccc(/C=N/Nc2cc(C)nc3ccc(Br)cc23)cc1
active: SN12C renal -88.8% | UO-31 renal -94.1% | ACHN renal -26.2% | CCRF-CEM leukemia 3.51% | MOLT-4 leukemia -21.8%
inactive: SK-MEL-2 melanoma 105% | EKVX NSCLC 76.3% | TK-10 renal 19.1% | CAKI-1 renal 43.6%

COc1ccccc1/C=C1\Oc2cc(OCCCN3CCCC3)ccc2C1=O
inactive: SK-MEL-2 melanoma 102% | EKVX NSCLC 90.6% | SN12C renal 86.9% | UO-31 renal 77.9% | TK-10 renal 104% | ACHN renal 97.4% | CAKI-1 renal 77.8% | A498 renal 77.3% | MOLT-4 leukemia 93.3%

CCNC(=O)c1[nH]cc(-c2ccc(OC)cc2)c1-c1cc(OC)cc(OC)c1
inactive: SK-MEL-2 melanoma 98.6% | EKVX NSCLC 89.8% | SN12C renal 85.4% | UO-31 renal 77.4% | TK-10 renal 115% | ACHN renal 67.3% | CAKI-1 renal 59.9% | A498 renal 91.1% | MOLT-4 leukemia 94.5%

O=C(/C=C\c1ccc(OCCCCCC[P+](c2ccccc2)(c2ccccc2)c2ccccc2)cc1)c1ccc2c(c1)OCCO2
active: SK-MEL-2 melanoma -42.9% | SN12C renal 2.08% | UO-31 renal 4.82% | TK-10 renal -9.1% | ACHN renal 5.03% | CAKI-1 renal 2.91% | A498 renal -30% | MOLT-4 leukemia -20.6%
inactive: EKVX NSCLC 23.9%

CCN(CCNc1cc(OC)cc2cccnc12)CCc1ccccc1
inactive: SK-MEL-2 melanoma 101% | EKVX NSCLC 91.2% | SN12C renal 91.3% | UO-31 renal 70.8% | TK-10 renal 101% | ACHN renal 84.1% | CAKI-1 renal 84.7% | CCRF-CEM leukemia 73.7%

COc1ccc(-c2nc3sccn3c2/C=C/C(=O)c2cc(OC)c(OC)c(OC)c2)cc1
inactive: SK-MEL-2 melanoma 43.9% | EKVX NSCLC 60% | SN12C renal 62.5% | UO-31 renal 17.6% | TK-10 renal 82.7% | ACHN renal 55.7% | CAKI-1 renal 42.4% | A498 renal 84.9% | MOLT-4 leukemia 29.8%

O=C(Nc1nc(-c2ccccc2Cl)cs1)c1cc(-c2ccccc2)nc2ccc(Cl)cc12
inactive: SK-MEL-2 melanoma 69.9% | EKVX NSCLC 92.2% | SN12C renal 37.9% | UO-31 renal 52.3% | TK-10 renal 88% | ACHN renal 84.9% | CAKI-1 renal 81.5% | CCRF-CEM leukemia 18.8% | MOLT-4 leukemia 25.8%

COc1ccc(Cc2nc3cc(OC)c(OC)cc3c(=O)[nH]2)cc1
inactive: SK-MEL-2 melanoma 105% | EKVX NSCLC 105% | SN12C renal 67.9% | UO-31 renal 69.6% | TK-10 renal 237% | ACHN renal 72.2% | CAKI-1 renal 95.7% | A498 renal 122% | MOLT-4 leukemia 80.7%
